Only some compounds are listed: those with a hit (about 19% of all), similar ones and a draw of the others.
TDP1 block: TDP1 (human) enzyme inhibition; Q9NUW8; recombinant TDP1, AlphaScreen DNA substrate cleavage; Potency, µM (titrated, usually from 130 µM), without a hit: top-dose activity change, negative = inhibition, most hits filed as inhibitors; 0.28% of 350,000 active; AID 485290; note: potency is the fitted concentration of half-maximal effect; nearly all actives have a fitted effect of over 40% in size
Target sequence (Q9NUW8 whole entry, looked up): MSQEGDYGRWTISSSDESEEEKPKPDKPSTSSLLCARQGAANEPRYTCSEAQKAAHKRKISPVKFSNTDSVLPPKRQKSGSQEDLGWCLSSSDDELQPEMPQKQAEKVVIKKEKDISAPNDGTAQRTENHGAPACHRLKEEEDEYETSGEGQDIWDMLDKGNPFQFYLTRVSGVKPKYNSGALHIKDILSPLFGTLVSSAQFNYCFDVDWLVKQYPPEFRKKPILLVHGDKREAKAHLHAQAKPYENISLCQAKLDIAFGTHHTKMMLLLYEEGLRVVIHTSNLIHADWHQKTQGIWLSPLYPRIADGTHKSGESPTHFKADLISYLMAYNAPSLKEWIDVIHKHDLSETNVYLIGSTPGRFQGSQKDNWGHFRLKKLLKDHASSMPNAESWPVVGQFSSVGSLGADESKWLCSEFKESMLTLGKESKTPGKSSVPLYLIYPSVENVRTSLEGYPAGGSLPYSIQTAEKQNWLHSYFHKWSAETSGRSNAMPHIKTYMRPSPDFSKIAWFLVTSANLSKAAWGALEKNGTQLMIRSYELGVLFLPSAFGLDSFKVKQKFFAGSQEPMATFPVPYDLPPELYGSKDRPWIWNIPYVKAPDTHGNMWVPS
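E. coli-derived human Tdp1, 1 nM final. Cpd preinc 15 min RT; substrate 15 nM final, 5 min RT; AS bead mix 10 ug/ml final, 10 min RT. Signal loss = tyrosine-FITC cleavage. No-enzyme wells = max signal.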
TDP1 cell noCPT: qHTS for Inhibitors of human tyrosyl-DNA phosphodiesterase 1 (TDP1): qHTS in cells in absence of CPT. Potency, µM (highest dose often 46.2 µM), for the others: top-dose activity change, negative = growth inhibition, usual class: inhibitors. 15% of 420,000 active. DT40 Tdp1-/- hTDP1 cells, no CPT, ATP luminescence, 48 h; note: potency is the fitted concentration of half-maximal effect; nearly all actives have a fitted effect of over 55% in size
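Chicken DT40 Tdp1-/- cells stably complemented with human TDP1 were seeded at 400 cells/well with DMSO in place of 20 nM camptothecin. After compound pinning, cells grew at least 48 hr at 37 °C; viability read by CellTiter-Glo luminescence.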
ELG1 DNA repair: inhibitors of ELG1-dependent DNA repair in HEK293T cells; AID 504467; Potency, µM (titrated, usually from 46.1 µM), for the others: at the top dose activity change, negative = inhibition, actives largely listed as inhibitors; 2.3% of 330,000 active; HEK293T ELG1-luciferase reporter, luminescence, 16 h; DNA damage induced by 5-fluorouridine; note: potency is the fitted concentration of half-maximal effect; nearly all actives have a fitted effect of over 55% in size
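DMSO vehicle served as the neutral condition. Each well held 2,000 cells given 5-fluorouridine plus compound; after 16 hr at 37 °C/5% CO2, ONE-Glo was added and luciferase measured 30 min later.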
IL1B secr inh: blocks inflammasome-driven IL-1 beta release; 4.7% of 360,000 active; THP-1 LPS/ATP IL-1B secretion, AlphaLISA, 16 h; stronger effect = lower value; activity change, % at 57.5 µM; in the data active = activity change below about -50%; inconclusive = mostly about -30% to -49%
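Secreted IL-1B measured by AlphaLISA bead assay after 16 h compound exposure of THP-1 cells; compounds (final up to 57.5 uM) added 1 h before LPS (250 ng/mL) and ATP (1.25 mM) stimulation; lower signal means less secretion.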
TDP1 cell CPT: growth inhibition of DT40 Tdp1-/-;hTDP1 cells with camptothecin (screen for TDP1 inhibitors); 12% of 420,000 active; chicken DT40 Tdp1-/-;hTDP1 cells + 20 nM CPT, ATP luminescence, 48 h; Potency, µM (titrated, usually from 46.2 µM), without a hit: at the highest dose activity change, negative = growth inhibition, hits mostly inhibitors; note: potency is the fitted concentration of half-maximal effect; nearly all actives have a fitted effect of over 55% in size
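Cell growth measured by CellTiter-Glo luminescence after a minimum 48 h, 37 C compound exposure with 20 nM CPT in Tdp1-knockout DT40 cells stably expressing hTDP1, seeded 400/well; qHTS titration format.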
Giardia killer: Giardia lamblia killing. AID 540267. Giardia lamblia trophozoite viability. 0.15% of 340,000 active. activity change, % at 7.66 µM, hits read low; in the data active = activity change below about -80%; inconclusive = between about -30% and that limit;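 note: parasites exposed to compound for two days anaerobically before the ATP read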
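Media and compound were dispensed first, then trophozoites at 100 cells/well; plates sat 48 hrs at 37 deg C without oxygen before ATP luminescence reagent was added and read after 15-30 min at room temperature.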
An asterisk follows results filed as active. Unless noted, calls come from the whole dose curve; as a rule, active = well fitted curve in the direction sought with a large enough effect; inconclusive = small, poorly fitted or top-dose-only effect, or another doubt; inactive = no such curve, though single readings can be large; an effect the other way counts as inactive or inconclusive. % is set by controls: 0 for no effect and ±100 for the full control effect.

`CCc1ccc(NC(=O)C2CCN(S(=O)(=O)c3cccs3)CC2)cc1` gave TDP1 block -4%, TDP1 cell noCPT inconclusive, ELG1 DNA repair inconclusive, IL1B secr inh -80*, TDP1 cell CPT inconclusive and Giardia killer 11.
`Cc1cc(C)c2c(-n3cccc3)c(C(=O)NCCCN3CCCCC3)sc2n1` gave TDP1 block 6%, TDP1 cell noCPT inconclusive and TDP1 cell CPT inconclusive.
For Cc1ccc(S(=O)(=O)N2CCN(C(=O)CN3CCN(c4ccc(O)cc4)CC3)CC2)cc1 the results were TDP1 cell noCPT inconclusive, IL1B secr inh 2, TDP1 cell CPT inconclusive and Giardia killer 0.
For O=C(c1ccccc1)N1CCN(S(=O)(=O)c2ccc(Cl)c(C(F)(F)F)c2)CC1 the results were TDP1 block 0%, TDP1 cell noCPT -18%, ELG1 DNA repair -6%, IL1B secr inh 6, TDP1 cell CPT inconclusive and Giardia killer 16.
Screening CCc1ccc(C(=O)c2cn(CC(=O)Nc3ccc4c(c3)OCO4)c3cc(OC)c(OC)cc3c2=O)cc1 returned TDP1 block 6%, TDP1 cell noCPT -7% and TDP1 cell CPT 0%.
`CCOC(=O)c1[nH]c2cc3c(cc2c1NC(=O)CN1CCN(CCO)CC1)OCO3` gave TDP1 block 1%, TDP1 cell noCPT -14%, ELG1 DNA repair 4%, IL1B secr inh 15, TDP1 cell CPT 1% and Giardia killer 5.
Screening Cc1cc(C)c(S(=O)(=O)ON2C(=O)c3ccccc3C2=O)cc1C returned TDP1 block 0%, TDP1 cell noCPT 3.3µM*, ELG1 DNA repair 14%, IL1B secr inh -61*, TDP1 cell CPT 2.6µM* and Giardia killer 5.
Cc1cc(=O)oc2cc(NC(=O)CC(N)C(=O)O)ccc12 (stereo not given) was read as TDP1 block 5%.
For O=C(CC1(CC2=NS(=O)(=O)c3ccccc3N2)CCCC1)NCCc1ccccc1 the results were TDP1 cell noCPT inconclusive, ELG1 DNA repair -23%, IL1B secr inh -12, TDP1 cell CPT 15µM* and Giardia killer 17.
`Cc1ccc(SCC(CC(C)C)N2CCN(C)CCC2=O)cc1` (stereo not given) gave TDP1 block 7% and Giardia killer -14.
CC(C)NC(=O)N(C)C[C@@H]1OCc2ccccc2-c2c(n(C)c3ccccc23)C(=O)N([C@@H](C)CO)C[C@@H]1C was read as TDP1 cell noCPT inconclusive, IL1B secr inh 40 and TDP1 cell CPT -20%.
`Cc1cccc(NC(=O)c2ccc3c(c2)CCN3S(C)(=O)=O)c1` gave TDP1 block 2%, TDP1 cell noCPT -1%, ELG1 DNA repair inconclusive, IL1B secr inh -64*, TDP1 cell CPT -19% and Giardia killer 4.
Screening Fc1ccc(CNC(=S)Nc2ccc(Cl)cc2Cl)cc1 returned TDP1 block -1%, TDP1 cell noCPT inconclusive, ELG1 DNA repair -8%, IL1B secr inh -100*, TDP1 cell CPT inconclusive and Giardia killer -16.
`Cc1ccc(C(C)C)c(OCCn2cc(C(=O)c3ccco3)c3ccccc32)c1` gave TDP1 block 3%, TDP1 cell noCPT 15µM* and TDP1 cell CPT 18µM*.
`Cc1ccccc1-n1sc2cc(F)ccc2c1=O` gave TDP1 block 10%, TDP1 cell noCPT 2.6µM*, ELG1 DNA repair inconclusive, IL1B secr inh -105*, TDP1 cell CPT 1.8µM* and Giardia killer -8.
CCCC(=O)NC(c1ccc(OC)cc1)c1ccc2cccnc2c1O (stereo not given) was read as TDP1 block 10%, TDP1 cell noCPT 2.6µM*, ELG1 DNA repair inconclusive, IL1B secr inh 106, TDP1 cell CPT 2.3µM* and Giardia killer 4.
For CCCNC(=O)c1cc(C2CCCN(C(=O)C3CCCCC3)C2)on1 (stereo not given) the results were TDP1 cell noCPT -12%, IL1B secr inh 31 and TDP1 cell CPT -18%.
For COc1ccc(C2C=C(c3ccc(C)c(C)c3)Nc3ncnn32)c(OC)c1OC (stereo not given) the results were TDP1 block 4%, TDP1 cell noCPT 5.2µM*, ELG1 DNA repair inconclusive, IL1B secr inh -14, TDP1 cell CPT 8.2µM* and Giardia killer 5.
`CNC(=O)Nc1ccc(S(N)(=O)=O)cc1` gave TDP1 block 3%, TDP1 cell noCPT 5%, ELG1 DNA repair 2%, IL1B secr inh 7, TDP1 cell CPT 11% and Giardia killer 10.
For CC(C)N(Cc1ccccc1)C(=O)COC(=O)c1cc(S(=O)(=O)N(C)C)ccc1N1CCCC1 the results were TDP1 block 2%, TDP1 cell noCPT 15µM*, ELG1 DNA repair inconclusive, IL1B secr inh -10, TDP1 cell CPT 23µM* and Giardia killer 1.
`O=C(CCC(=O)N1CCCCCC1)NCc1ccc(F)cc1` gave TDP1 block 2%, TDP1 cell noCPT 0%, ELG1 DNA repair 15%, IL1B secr inh -2, TDP1 cell CPT -4% and Giardia killer -4.
`O=C(Nc1ccc(Cl)cc1Cl)[C@@H]1CC=C[C@@H]2CCN(C3CCCCC3)C(=O)[C@@H]21` gave TDP1 cell noCPT 18µM* and TDP1 cell CPT 16µM*.
CS(=O)(=O)N(Cc1ccccc1)c1ccccc1C(=O)N1CCN(c2ccccc2)CC1 was read as TDP1 block 2%, TDP1 cell noCPT 16µM*, ELG1 DNA repair -1%, IL1B secr inh 0, TDP1 cell CPT 21µM* and Giardia killer -16.
For COc1ccc(CN2CC[C@H]3C=CC[C@@H](C(=O)NCc4cccnc4)[C@H]3C2=O)cc1OC the results were TDP1 cell noCPT 2% and TDP1 cell CPT 13%.
CCCCNc1nc2c(c(=O)n(Cc3ccc(Cl)cc3)c(=O)n2C)n1C was read as TDP1 block 7%, TDP1 cell noCPT 16µM* and TDP1 cell CPT 21µM*.
Screening COC1OC2COC(c3ccccc3)OC2C(O)C1NC(=O)c1ccccc1 (stereo not given) returned TDP1 cell noCPT inconclusive, IL1B secr inh 7, TDP1 cell CPT 0% and Giardia killer 15.

Screens (PubChem BioAssay)
